Drawing on PubChem BioAssay (NCATS), this text covers activity, activity change, negative = inhibition and Potency for five molecules.

Active and inactive are the calls of the source. The call rests on the fitted dose curve.
Potency means the concentration at half of the fitted maximal effect.

Catechol O-methyltransferase (Homo sapiens), sequence (P21964 whole entry, looked up): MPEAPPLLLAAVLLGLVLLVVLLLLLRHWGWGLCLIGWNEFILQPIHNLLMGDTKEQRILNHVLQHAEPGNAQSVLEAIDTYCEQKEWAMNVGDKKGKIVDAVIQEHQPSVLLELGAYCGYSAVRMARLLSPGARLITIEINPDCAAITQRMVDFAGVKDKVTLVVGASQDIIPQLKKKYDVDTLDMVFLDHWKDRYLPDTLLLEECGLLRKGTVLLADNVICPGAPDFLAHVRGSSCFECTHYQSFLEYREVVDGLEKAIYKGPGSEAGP

The first assay has as its target Catechol O-methyltransferase (Homo sapiens) (UniProt P21964). Put plainly: Confirmatory Screen for Target Class Profiling of Small Molecule Inhibitors of Methyltransferases (AID 1745852). On activity change, negative = inhibition: on the % scale 0 is the no-effect control and ±100 the full control effect. The settings on record: MTase-Glo luminescence, SAH detection, recombinant enzyme; measured here: COMT max response; stronger effect = lower value.
Regarding `CCc1cncnc1N1CCN(Cc2nc3ccc(C(F)(F)F)cc3[nH]2)CC1`, the activity was determined as 1.23%.

Take `Oc1ccc(C2CNCCc3c2cc(O)c(O)c3Cl)cc1` (stereo not given): the activity is -77.1%.

Consider `Cc1ccccc1C(OCCN(C)C)c1ccccc1` (stereo not given), for which the activity was -2.48%.

On to `Cc1[nH]c(=O)c(C#N)cc1-c1ccc2nccn2c1`, for which the activity came out at 4.51%.

For `NC[C@H](O)c1ccc(O)c(O)c1`, the activity turned out to be 45.4%.

Another assay deals with Guanidinoacetate N-methyltransferase (Homo sapiens) (UniProt Q14353). The description is as above. The settings on record: MTase-Glo luminescence, SAH detection, recombinant enzyme; activity change, negative = inhibition: at 57.3 µM (top of the series) unless noted.
In the case of `CCc1cncnc1N1CCN(Cc2nc3ccc(C(F)(F)F)cc3[nH]2)CC1`, the activity change, negative = inhibition was 5.86%.

As for `Oc1ccc(C2CNCCc3c2cc(O)c(O)c3Cl)cc1` (stereo not given), the Potency was 27.3 µM (active).

Turning to `Cc1ccccc1C(OCCN(C)C)c1ccccc1` (stereo not given), the activity change, negative = inhibition amounted to 6.46%.

Turning to `Cc1[nH]c(=O)c(C#N)cc1-c1ccc2nccn2c1`, the activity change, negative = inhibition stood at 5.86%.

As for `NC[C@H](O)c1ccc(O)c(O)c1`, the activity change, negative = inhibition is -4.17%.
